# MCL1-BIM inh: inhibitors of MCL1 binding to BIM-BH3, primary screen, biochemical, fluorescence polarization; Induced myeloid leukemia cell differentiation protein Mcl-1 (Homo sapiens), Q07820; 320,000 compounds, 0.68% hits; GST-MCL1 / FITC-Bim-BH3 fluorescence polarization; inhibition, % at 10.9 µM;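 active means inhibition above the mean inhibition of all tested compounds plus 3 SD, set per campaign, cut at about 40% in these data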;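 further: higher means more loss of mP so more displacement of Bim peptide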
# Target sequence (Q07820 whole entry, looked up): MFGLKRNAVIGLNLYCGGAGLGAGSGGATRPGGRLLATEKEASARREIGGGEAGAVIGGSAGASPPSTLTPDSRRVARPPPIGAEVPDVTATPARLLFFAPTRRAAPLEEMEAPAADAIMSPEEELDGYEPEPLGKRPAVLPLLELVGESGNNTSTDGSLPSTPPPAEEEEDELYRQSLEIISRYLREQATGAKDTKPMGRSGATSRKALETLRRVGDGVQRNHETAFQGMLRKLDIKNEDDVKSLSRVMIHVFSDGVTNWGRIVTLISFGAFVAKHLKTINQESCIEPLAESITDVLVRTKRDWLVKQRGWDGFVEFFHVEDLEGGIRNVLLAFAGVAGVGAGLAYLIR
# Mcl-1 Bim block: inhibitors of Bim peptide binding to Mcl-1, primary screen, biochemical, bead-based flow cytometry, multiplex. Induced myeloid leukemia cell differentiation protein Mcl-1 (Homo sapiens), Q07820. Bim peptide-Mcl-1 binding. inhibition, % at 10 µM. 190,000 compounds, 0.1% hits. AID 1009, 2008; in the data active means inhibition above about 40%
# Mcl1-Bid inh: Mcl-1/Bid binding inhibitors, primary screen, biochemical, TR-FRET, 1536-well; Induced myeloid leukemia cell differentiation protein Mcl-1 (Homo sapiens), Q07820; AID 1021, 2008; inhibition, % at 21.7 µM; TR-FRET Mcl-1/Bid-Dy647 peptide binding; 220,000 compounds, 0.97% hits;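 active means compounds that cut the binding signal by more than half at the single screening dose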;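 further: His-tagged Mcl-1 with europium anti-His antibody binding Bid BH3 peptide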
# Mcl1-Noxa inh: Mcl-1/Noxa binding inhibitors, primary screen, biochemical, TR-FRET, 1536-well; TR-FRET Mcl-1/Noxa peptide binding, 2 h; inhibition, % at 21.7 µM; 220,000 compounds, 1.5% hits; AID 1022, 2008;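 active means compounds that cut the protein-peptide binding signal by more than 50% relative to plate controls in a single-dose test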;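 further: His-tagged Mcl-1 with rhodamine Noxa BH3 peptide and terbium anti-His antibody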
# GLD-1 TGE inh: GLD-1/TGE RNA complex disruptors, primary screen, biochemical, fluorescence polarization; Female germline-specific tumor suppressor gld-1 (Caenorhabditis elegans), Q17339; purified GLD-1 + fluorescein TGE RNA; inhibition, % at 5.96 µM; 320,000 compounds, 0.44% hits; AID 2280, 2010;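 active means percent inhibition above a per-plate cutoff, the plate mean of test compounds plus 3 SD, cut at about 30% in these data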
# BCLXL inh: inhibitors of human Bcl-xL, primary screen, biochemical, fluorescence polarization, HTS. Bcl-2-like protein 1 (Homo sapiens), Q07817. GST-Bcl-xL / FITC-Bim BH3 peptide fluorescence polarization. inhibition, % at 10.9 µM. 320,000 compounds, 0.7% hits. AID 2129, 2009;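 active means inhibition above the mean of all tested compounds plus 3 SD, cutoff set per campaign, cut at about 30% in these data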;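 further: inhibitors lower millipolarization by displacing the labeled peptide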
# Target sequence (Q07817 whole entry, looked up): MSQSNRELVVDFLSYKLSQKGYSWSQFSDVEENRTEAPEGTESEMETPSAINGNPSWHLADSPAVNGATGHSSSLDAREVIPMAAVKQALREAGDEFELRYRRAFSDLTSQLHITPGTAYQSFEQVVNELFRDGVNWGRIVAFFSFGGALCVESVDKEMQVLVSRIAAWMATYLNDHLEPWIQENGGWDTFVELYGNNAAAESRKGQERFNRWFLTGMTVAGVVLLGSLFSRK
# Hits are given with their value; i = inactive; nt = no result given; ! = not confirmed by another sample. Hits are enriched below; roughly 2.3% of the tested compounds scored in any of these assays.
SMILES,MCL1-BIM inh,Mcl-1 Bim block,Mcl1-Bid inh,Mcl1-Noxa inh,GLD-1 TGE inh,BCLXL inh
COc1ccc(C(=O)OCC(O)COC(=O)c2ccc(OC)cc2)cc1,i,nt,nt,nt,i,i
O=C1NC(=O)N(Cc2ccccc2)C1=O,53.1,nt,nt,nt,i,56.6
CCOc1ccc(NC(=O)CN2C(=O)/C(=C3\SC(=S)N(C4CCS(=O)(=O)C4)C3=O)c3ccccc32)cc1 (stereo not drawn),nt,nt,81,68,nt,nt
O=C(Nc1nccs1)c1cc2sccc2n1Cc1ccc(F)cc1,i,i,i,i,i,i
CCOC(=O)c1ccc(NC(=O)CSCCC(=O)O)cc1,i,68.0,i,i,i,i
Cc1ccc(OCCn2cnc3c2c(=O)n(C)c(=O)n3C)cc1,i,nt,nt,nt,i,i
NC(=O)CSc1ccc(S(=O)(=O)N2CCOCC2)cn1,43,nt,nt,nt,i,38
CCC1=[N+](C)CCn2c(C)ccc21,i,i,i,i,i,i
CCOC(=O)CSC1=NC(=O)/C(=C\c2ccc(OC(C)=O)cc2)S1,i,i,i,60,i,i
O=C(c1cc2nc(-c3ccc(Cl)cc3)cc(C(F)(F)F)n2n1)N1CCOCC1,i,i,i,i,i,i
O=C(COC(=O)c1cc[n+]([O-])cc1)NCc1ccccc1Cl,i,i,i,71.6,i,i
O=C(CN1C(=O)NC2(CCCCCC2)C1=O)NCc1ccccc1,nt,nt,nt,nt,i,nt
O=C(CSc1nc2scc(-c3ccco3)c2c(=O)n1-c1ccccc1)NCC1CCCO1 (stereo not drawn),i,i,i,56,i,i
CC(C)Oc1ccc(C(=O)Nc2ccc(N(C)C)cc2)cc1,i,i,i,78.2,i,i
O=C(c1cccc(Cl)c1)N1CCC(N2CCC(C(=O)N3CCCC3)CC2)CC1,i,nt,nt,nt,i,i
Cc1cccc(-c2ncc(CN3CCCC(CO)(Cc4ccccc4C)C3)cn2)c1 (stereo not drawn),i,i,i,i,i,i
CN(C)S(=O)(=O)c1cccc(NC(=O)c2cc3c(=O)n4ccccc4nc3s2)c1,i,i,68.9,i,i,i
O=C(c1cc(-c2cccnc2)nc2ccccc12)N1CCN(S(=O)(=O)c2cccs2)CC1,i,nt,nt,nt,i,i
O=C(O)CCCCCN1C(=O)/C(=C\c2ccc(-c3ccc(Cl)cc3)o2)SC1=S,i,nt,89.7,105.2,i,i
Cc1ccc(CSc2nnc(SCC(=O)N/N=C/c3c[nH]c4ccccc34)s2)cc1,nt,i,90,76,nt,nt
CC1CCCCN1CCNC(=O)C1CCCN(c2ncnc3c2nc2n3CCCCC2)C1 (stereo not drawn),i,nt,nt,nt,i,38.8
COc1cc(C2Nc3cccc4cccc(c34)N2)cc(OC)c1OC(C)=O,45.5,i,i,82.5,i,38.8
COc1ccc(CCNC(=O)CCCN2C(=O)c3ccccc3C2=O)cc1OC,i,i,62,i,i,i
COc1ccc2ccccc2c1C1CC(=O)N2CN(C3CCCCC3)CSC2=C1C#N (stereo not drawn),i,i,i,63,i,i
Cc1ccc(Nc2nc3ccc(Cl)cc3n3cnnc23)cc1F,i,nt,nt,nt,i,i
SMILES,MCL1-BIM inh,Mcl-1 Bim block,Mcl1-Bid inh,Mcl1-Noxa inh,GLD-1 TGE inh,BCLXL inh
O=C(C1=C[C@@H](c2ccc(C(F)(F)F)cc2)C[C@@H](OCc2ccc(CO)cc2)O1)N1CCN(Cc2ccccc2)CC1,i,i,i,80.9,i,i
CCN(CC)c1ccc(NC(=O)COc2ccc(N(C)S(=O)(=O)c3cccs3)cc2)cc1,i,i,i,65,i,i
N#C/C(=C\c1cccnc1)c1ccccc1[N+](=O)[O-],i,nt,nt,nt,i,i
N#Cc1nc(COc2ccc(Cl)cc2)oc1NCc1ccc2c(c1)OCO2,i,i,i,i,i,i
CN(C)S(=O)(=O)n1cc(/C=C(\NC(=O)c2ccccc2Cl)C(=O)N2CCCC2)c2ccccc21,i,nt,nt,nt,i,i
Oc1ccc(-c2csc(-c3ccccc3)n2)cc1O,i,i,i,62,i,i
C#CCOCCOCCOCCNc1nc(N2CCN(C(=O)[C@H]([C@@H](C)CC)n3cc([C@@H](N)CO)nn3)CC2)nc(N2CCN(C(=O)[C@H]([C@@H](C)CC)n3cc([C@@H](N)CO)nn3)CC2)n1,nt,nt,i,i,nt,nt
Nc1ccc(-c2nc3ccc(C(=O)O)cc3s2)cc1,i,i,i,57.3,i,i
Cc1ccc(-c2nnc(SCC(=O)Nc3sc(C)c(C)c3C#N)n2C)cc1,i,i,i,i,i,i
COc1ccc(-c2ccc(-c3noc(-c4ccccc4)n3)c(OC)n2)cc1,i,i,i,i,i,i
N#C/C(=C\C=C\c1ccccc1[N+](=O)[O-])C(=O)NC1CCCCC1,i,i,i,i,i,i
CC(=O)Oc1ccc(C(=O)[C@H]2[C@H]3C(=O)N(c4ccc(C)cc4)C(=O)[C@H]3[C@@H]3C=CC=NN32)cc1,i,i,i,i,38,i
COc1cc(NS(=O)(=O)c2ccc(NC(=S)NC(=O)c3sc4ccccc4c3Cl)cc2)ncn1,i,i,i,54.7,i,i
Cc1nnc2ccc(-c3ccc(NC(=O)Cc4cccs4)cc3)nn12,i,nt,i,68,i,i
Cc1cc(NS(=O)(=O)c2ccc(NC(=O)c3cc4c(=O)n5ccccc5nc4s3)cc2)nc(C)n1,nt,i,i,i,nt,nt
c1ccc(Nc2nc(-c3ccccc3)nc3ccccc23)cc1,i,nt,nt,nt,i,i
Nn1c(SCC(=O)N2CCCC2=O)nnc1-c1cccs1,i,nt,nt,nt,i,i
COc1ccc(/C=N/Nc2nc(-c3cccnc3)nc3ccccc23)c(OC)c1,i,nt,54.5,i,i,i
COc1ccc(OC)c(/C=N/c2oc(-c3ccco3)c(-c3ccco3)c2C#N)c1,i,i,i,77,i,i
COc1ccc2[nH]c(=O)c(CNC3CCCCC3)cc2c1,i,i,70.3,i,i,i
COc1ccc(CCNC(=O)C23CCC(C)(C(=O)O2)C3(C)C)cc1OC (stereo not drawn),i,i,i,i,i,i
O=C(NCC(c1ccco1)N1CCc2ccccc2C1)C(=O)Nc1cc(F)ccc1F (stereo not drawn),i,nt,nt,nt,i,i
Cc1[nH]c2ccccc2c1/C=N/Nc1ccc([N+](=O)[O-])cc1,i,i,i,75.4,i,i
Cc1ccc(CN2CC(C(=O)N3CCN(S(=O)(=O)c4cccc(F)c4)CC3)CC2=O)cc1 (stereo not drawn),i,nt,nt,nt,i,i
CCOC(=O)c1sc2nc3c(SCC(=O)O)cc(C(=O)c4cc(F)ccc4O)cn3c(=O)c2c1C,i,i,i,85.7,i,i
O=C(CSc1nncn1-c1ccccc1)Nc1cc(F)ccc1F,i,nt,nt,nt,i,i
O=C(COc1coc(CN2CCc3ccccc3C2)cc1=O)Nc1cccc([N+](=O)[O-])c1,i,nt,nt,nt,i,i
CC(=O)Nc1ccc(C(=O)Nc2cccc(-c3cnc4ccccc4n3)c2)cc1,nt,i,i,75.9,nt,nt

# Assay outcomes deposited in PubChem by several laboratories.
